The supplement of paper PMC11732987, “Enantioselective OTUD7B fragment discovery through chemoproteomics screening and high-throughput optimisation” (Communications Chemistry, 2025)

What was measured:
Assay in all cases: log2 ratio of Biotin-Ahx-Ub-VS probe labelling (fragment/DMSO); higher = less target engagement (more negative = stronger competition), active = hit call of the paper (q ≤ 0.05, log2 ratio ≤ -1)
Settings in all cases: compound concentration: 200 uM; treatment time: 3 h
[1] = biological target: T1, ALG13 (UniProt Q9NP73)
T1 sequence (whole entry): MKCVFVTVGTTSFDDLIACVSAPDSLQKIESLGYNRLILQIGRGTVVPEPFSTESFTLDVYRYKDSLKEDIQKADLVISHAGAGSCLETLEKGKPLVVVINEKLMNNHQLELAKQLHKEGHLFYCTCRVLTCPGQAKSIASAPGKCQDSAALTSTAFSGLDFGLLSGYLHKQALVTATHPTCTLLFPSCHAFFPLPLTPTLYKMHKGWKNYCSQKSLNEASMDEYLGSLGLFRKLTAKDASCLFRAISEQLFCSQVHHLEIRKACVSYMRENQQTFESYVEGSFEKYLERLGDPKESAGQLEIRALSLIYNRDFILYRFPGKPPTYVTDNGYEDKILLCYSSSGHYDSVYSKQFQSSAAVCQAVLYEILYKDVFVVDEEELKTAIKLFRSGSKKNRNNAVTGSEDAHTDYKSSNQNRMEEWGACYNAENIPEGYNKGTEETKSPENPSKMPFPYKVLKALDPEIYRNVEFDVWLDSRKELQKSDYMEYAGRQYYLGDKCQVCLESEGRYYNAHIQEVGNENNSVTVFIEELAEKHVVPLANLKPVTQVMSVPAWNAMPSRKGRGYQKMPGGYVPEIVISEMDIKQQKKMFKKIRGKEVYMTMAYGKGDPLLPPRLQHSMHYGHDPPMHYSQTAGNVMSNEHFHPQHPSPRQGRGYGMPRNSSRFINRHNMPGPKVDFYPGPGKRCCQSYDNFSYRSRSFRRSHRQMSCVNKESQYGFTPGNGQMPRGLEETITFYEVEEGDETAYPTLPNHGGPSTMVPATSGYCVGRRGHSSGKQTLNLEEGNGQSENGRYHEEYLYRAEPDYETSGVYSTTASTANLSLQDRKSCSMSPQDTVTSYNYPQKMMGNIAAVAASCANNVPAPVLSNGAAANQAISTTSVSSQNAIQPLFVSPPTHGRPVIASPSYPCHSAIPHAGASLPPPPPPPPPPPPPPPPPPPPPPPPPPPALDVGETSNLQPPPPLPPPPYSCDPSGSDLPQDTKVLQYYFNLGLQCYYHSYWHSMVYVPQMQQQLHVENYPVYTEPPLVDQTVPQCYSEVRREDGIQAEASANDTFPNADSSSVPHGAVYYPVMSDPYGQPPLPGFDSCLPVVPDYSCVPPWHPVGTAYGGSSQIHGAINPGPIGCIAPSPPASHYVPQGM
Procedure, shortened: (§1)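 The table lists average log2 ratios of fragment over vehicle, from an unpaired t-test on global-median-normalised Spectronaut label-free quantities. Proteins with ≥2 unique peptides were used. Samples were HEK293T lysate (495 µg) treated in triplicate with fragment at 200 µM or vehicle for 3 h, then with Biotin-Ahx-Ub-VS (0.5 µM final) for 1 h, with labelled DUBs NeutrAvidin-enriched and run by diaPASEF LC-MS/MS.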

[2] = biological target: ATXN3 (UniProt P54252)
Procedure, shortened: as §1

[3] = biological target: T2, BAP1 (UniProt Q92560)
T2 sequence (whole entry): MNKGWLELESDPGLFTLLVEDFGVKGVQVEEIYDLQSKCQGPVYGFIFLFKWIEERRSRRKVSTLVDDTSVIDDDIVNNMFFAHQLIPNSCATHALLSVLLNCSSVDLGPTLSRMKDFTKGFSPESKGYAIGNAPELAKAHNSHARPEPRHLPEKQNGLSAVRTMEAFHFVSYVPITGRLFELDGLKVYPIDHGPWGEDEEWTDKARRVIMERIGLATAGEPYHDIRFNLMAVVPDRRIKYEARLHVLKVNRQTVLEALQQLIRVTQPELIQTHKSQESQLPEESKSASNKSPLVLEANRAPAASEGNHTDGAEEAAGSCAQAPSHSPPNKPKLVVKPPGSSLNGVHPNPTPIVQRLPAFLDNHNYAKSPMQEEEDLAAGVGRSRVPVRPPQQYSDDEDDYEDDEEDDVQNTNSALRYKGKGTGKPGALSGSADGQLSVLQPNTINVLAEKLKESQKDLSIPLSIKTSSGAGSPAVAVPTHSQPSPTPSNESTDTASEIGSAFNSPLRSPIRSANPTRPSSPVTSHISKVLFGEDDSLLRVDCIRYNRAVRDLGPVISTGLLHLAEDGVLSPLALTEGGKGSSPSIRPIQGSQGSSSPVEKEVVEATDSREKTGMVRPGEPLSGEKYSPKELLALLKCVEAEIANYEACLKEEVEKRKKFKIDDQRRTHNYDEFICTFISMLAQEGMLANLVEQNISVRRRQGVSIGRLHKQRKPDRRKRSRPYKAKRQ
Procedure, shortened: as §1

[4] = biological target: EIF3F (UniProt O00303)
Procedure, shortened: as §1

[5] = biological target: EIF3H (UniProt O15372)
Procedure, shortened: as §1

[6] = biological target: T3, FAM105A (UniProt Q9NUU6)
T3 sequence (whole entry): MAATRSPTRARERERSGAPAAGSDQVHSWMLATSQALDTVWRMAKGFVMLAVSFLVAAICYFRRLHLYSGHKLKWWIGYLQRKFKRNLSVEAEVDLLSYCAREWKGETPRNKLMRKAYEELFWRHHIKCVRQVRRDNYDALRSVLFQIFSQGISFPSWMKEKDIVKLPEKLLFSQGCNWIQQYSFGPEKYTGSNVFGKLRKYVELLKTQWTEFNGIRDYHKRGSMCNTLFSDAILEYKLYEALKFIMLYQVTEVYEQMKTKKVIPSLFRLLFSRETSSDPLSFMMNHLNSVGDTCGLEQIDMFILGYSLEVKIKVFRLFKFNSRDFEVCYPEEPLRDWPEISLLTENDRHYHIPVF
Procedure, shortened: as §1

[7] = biological target: OTUB1 (UniProt Q96FW1)
Procedure, shortened: as §1

[8] = biological target: T4, OTUD4 (UniProt Q01804)
T4 sequence (whole entry): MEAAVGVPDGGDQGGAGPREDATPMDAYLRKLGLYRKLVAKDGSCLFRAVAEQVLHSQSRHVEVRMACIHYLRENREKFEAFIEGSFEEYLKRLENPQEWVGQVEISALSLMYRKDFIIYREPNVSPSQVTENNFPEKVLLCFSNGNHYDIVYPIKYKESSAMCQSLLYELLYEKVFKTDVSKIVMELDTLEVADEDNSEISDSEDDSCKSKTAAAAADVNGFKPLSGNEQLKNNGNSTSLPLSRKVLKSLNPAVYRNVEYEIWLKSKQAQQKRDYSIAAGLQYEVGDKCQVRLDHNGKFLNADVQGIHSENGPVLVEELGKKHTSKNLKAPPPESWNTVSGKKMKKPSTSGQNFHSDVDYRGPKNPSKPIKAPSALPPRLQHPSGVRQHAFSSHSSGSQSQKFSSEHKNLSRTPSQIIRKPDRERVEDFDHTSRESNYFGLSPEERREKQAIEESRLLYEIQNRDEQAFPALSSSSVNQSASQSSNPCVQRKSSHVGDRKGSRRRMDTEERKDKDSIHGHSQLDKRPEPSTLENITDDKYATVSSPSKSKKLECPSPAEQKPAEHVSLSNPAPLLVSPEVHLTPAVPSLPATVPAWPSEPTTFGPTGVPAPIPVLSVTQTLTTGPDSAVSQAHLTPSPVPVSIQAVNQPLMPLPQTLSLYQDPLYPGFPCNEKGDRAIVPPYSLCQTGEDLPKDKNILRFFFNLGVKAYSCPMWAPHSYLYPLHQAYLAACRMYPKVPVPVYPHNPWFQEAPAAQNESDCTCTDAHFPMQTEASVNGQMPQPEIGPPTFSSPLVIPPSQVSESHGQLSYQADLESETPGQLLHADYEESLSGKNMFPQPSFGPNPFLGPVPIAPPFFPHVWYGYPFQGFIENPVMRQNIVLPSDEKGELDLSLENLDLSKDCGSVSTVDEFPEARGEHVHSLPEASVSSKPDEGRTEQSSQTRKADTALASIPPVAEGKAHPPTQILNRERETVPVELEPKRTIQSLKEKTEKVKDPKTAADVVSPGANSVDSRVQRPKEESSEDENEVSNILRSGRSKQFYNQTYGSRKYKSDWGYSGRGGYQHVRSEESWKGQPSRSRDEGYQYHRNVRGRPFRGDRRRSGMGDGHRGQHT
Procedure, shortened: as §1

[9] = biological target: T5, OTUD5 (UniProt Q96G74)
T5 sequence (whole entry): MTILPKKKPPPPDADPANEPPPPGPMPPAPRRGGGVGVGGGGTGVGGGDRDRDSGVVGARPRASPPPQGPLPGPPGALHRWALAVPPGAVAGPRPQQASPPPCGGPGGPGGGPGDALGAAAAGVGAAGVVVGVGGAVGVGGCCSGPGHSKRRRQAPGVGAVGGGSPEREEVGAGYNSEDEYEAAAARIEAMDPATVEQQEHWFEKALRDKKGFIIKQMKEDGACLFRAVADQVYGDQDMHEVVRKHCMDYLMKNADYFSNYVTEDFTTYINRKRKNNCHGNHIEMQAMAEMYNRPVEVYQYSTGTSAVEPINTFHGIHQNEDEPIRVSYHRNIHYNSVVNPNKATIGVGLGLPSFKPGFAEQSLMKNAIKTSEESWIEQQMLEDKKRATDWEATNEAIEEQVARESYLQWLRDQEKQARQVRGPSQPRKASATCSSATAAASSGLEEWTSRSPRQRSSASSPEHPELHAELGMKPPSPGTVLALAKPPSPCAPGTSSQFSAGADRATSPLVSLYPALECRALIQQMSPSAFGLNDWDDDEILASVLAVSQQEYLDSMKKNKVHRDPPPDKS
Procedure, shortened: as §1

Measured: log2 ratio of Biotin-Ahx-Ub-VS probe labelling

EIF3F, sequence (O00303 whole entry): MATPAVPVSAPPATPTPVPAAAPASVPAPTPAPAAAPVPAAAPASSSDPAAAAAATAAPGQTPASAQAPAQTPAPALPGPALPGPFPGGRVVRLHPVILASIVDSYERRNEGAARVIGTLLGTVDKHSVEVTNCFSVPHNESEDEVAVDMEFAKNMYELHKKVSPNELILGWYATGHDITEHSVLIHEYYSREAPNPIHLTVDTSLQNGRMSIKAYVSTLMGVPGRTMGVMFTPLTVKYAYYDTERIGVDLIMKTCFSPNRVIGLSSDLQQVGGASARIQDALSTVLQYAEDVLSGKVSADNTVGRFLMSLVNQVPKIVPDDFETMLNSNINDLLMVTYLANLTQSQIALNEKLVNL
ATXN3, sequence (P54252 whole entry): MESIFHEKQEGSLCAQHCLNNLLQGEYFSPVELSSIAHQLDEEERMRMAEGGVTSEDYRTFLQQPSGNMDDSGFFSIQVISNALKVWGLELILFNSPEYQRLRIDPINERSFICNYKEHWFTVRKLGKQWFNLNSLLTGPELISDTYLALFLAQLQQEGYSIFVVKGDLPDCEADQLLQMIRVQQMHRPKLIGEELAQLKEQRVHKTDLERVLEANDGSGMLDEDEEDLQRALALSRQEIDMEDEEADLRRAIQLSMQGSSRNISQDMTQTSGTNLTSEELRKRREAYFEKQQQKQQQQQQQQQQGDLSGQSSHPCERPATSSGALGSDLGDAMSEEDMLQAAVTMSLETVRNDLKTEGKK
OTUB1, sequence (Q96FW1 whole entry): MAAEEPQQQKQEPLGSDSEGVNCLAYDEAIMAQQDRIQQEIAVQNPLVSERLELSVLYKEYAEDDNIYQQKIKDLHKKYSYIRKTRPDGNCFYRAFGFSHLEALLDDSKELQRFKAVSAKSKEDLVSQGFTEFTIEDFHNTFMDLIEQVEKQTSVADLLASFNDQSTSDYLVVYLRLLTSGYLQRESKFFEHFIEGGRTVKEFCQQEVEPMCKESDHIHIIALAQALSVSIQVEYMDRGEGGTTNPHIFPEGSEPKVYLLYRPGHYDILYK
EIF3H, sequence (O15372 whole entry): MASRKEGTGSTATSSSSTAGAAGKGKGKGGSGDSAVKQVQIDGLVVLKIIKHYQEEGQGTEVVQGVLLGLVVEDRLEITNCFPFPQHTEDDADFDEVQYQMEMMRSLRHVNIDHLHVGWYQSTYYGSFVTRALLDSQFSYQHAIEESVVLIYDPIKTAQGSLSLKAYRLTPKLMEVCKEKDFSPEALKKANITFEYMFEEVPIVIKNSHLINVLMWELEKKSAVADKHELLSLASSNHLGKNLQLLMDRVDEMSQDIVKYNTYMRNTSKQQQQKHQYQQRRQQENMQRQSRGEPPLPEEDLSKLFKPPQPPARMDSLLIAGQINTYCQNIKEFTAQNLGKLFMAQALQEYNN

COc1ccc(-c2csc(NC(=O)CCl)n2)cc1
inactive: [1] -0.0925 | [2] -0.907 | [4] -0.0557 | [5] 0.443 | [6] -0.207 | [7] -0.0658 | [8] -0.702 | [9] -0.997
active: [3] -2.94
